Assay outcomes from PubChem.
In the library only some 2.9% were active in any assay of this set; here they are far more common.
Wnt act: activators of Wnt/beta-catenin signaling; Wnt/beta-catenin reporter cell assay, activator, plate reader; activation, % at 9.35 µM; 300,000 compounds, 1.2% hits; in the data active means activation above about 30%, passing the limit was not always enough; inconclusive means no clear call, values can overlap the other calls
N-glyco inh: N-linked glycosylation inhibition; D54 ERlucT glycosylation luciferase reporter, 24 h; percent of 100 nM tunicamycin response; reporter increase, % at 12.5 µM; 360,000 compounds, 0.23% hits; AID 588692;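 active means mean luciferase reporter signal, scaled so untreated is 0 and the glycosylation-blocking control 100, at or above a set limit in every replicate; inconclusive means mean reaches the limit but not every replicate does; inactive means mean below the limit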;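 further: luciferase carries N-glycosylation sites so blocking glycosylation raises the light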
Vif imaging: inhibitors of HIV Vif | HEK293T cells, Vif self-association by quenched fluorescence, imaging, 24 h | inhibition, % at 7.49 µM | 340,000 compounds, 0.35% hits | AID 602346; in the data active means inhibition above about 50%, passing the limit was not always enough; inconclusive means no clear call, values can overlap the other calls; inactive means below about 31%
MITF TRPM1 HTS: MITF TRPM1 promoter activation in melanoma cells; SK-MEL-5 TRPM1-promoter luciferase, 24 h; % of positive control, neutral wells = 0; activation, % at 12.5 µM; 300,000 compounds, 0.75% hits;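 active means mean activation of at least 80% with every replicate also reaching 80%; inconclusive means mean reaches 80% but some replicate falls short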
esBAF inh: blocks esBAF chromatin remodeling in mouse ES cells; AID 602393; reporter increase, % at 12.5 µM; 350,000 compounds, 2% hits; Bmi1-luciferase knock-in reporter, 24 h; 100% = twice the neutral-well signal; in the data active means activation above about 40%; inconclusive means no clear call, values can overlap the other calls;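 further: a rise in the Bmi1 reporter signal indicates esBAF inhibition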
PvdQ acylase: P. aeruginosa PvdQ acylase inhibition; purified PvdQ acylase, fluorescence plate reader; inhibition, % at 10 µM; AID 488965; 340,000 compounds, 0.063% hits; in the data active means inhibition above about 30%, passing the limit was not always enough; inconclusive means no clear call, values can overlap the other calls
Hits are given with their value; - = inactive; ? = inconclusive; . = no result shown; ! = not confirmed by another sample.

SMILES | Wnt act | N-glyco inh | Vif imaging | MITF TRPM1 HTS | esBAF inh | PvdQ acylase
CCOC(=O)Nc1ccc2c(c1)Cc1cc([N+](=O)[O-])ccc1-2 | - | - | - | - | 75 | -
COc1ccc(/C=C/C(=O)Nc2ccc(N3CCOCC3)cc2)cc1 | . | - | - | - | . | -
Cc1cc(NC(=O)c2ccc3nccnc3c2)ccc1Br | 66 | - | - | - | - | -
COC(=O)c1cc(-c2ccc(OC)c(OC)c2)n[nH]1 | - | - | - | - | - | -
O=C(CC(C(=O)O)c1ccccc1)c1cccs1 (stereo not given) | - | - | - | . | . | -
O=C(Nc1ncc([N+](=O)[O-])s1)c1cccs1 | 42.3! | - | - | - | - | -
COc1cccc(OCc2cc(C(=O)N(C)Cc3nccn3C)no2)c1 | - | - | - | ? | 69.1 | -
COc1ccc(C(=O)NCCc2c[nH]c3ccccc23)cc1 | - | - | - | . | 54 | -
Cc1cc(Cl)ccc1OCC(=O)Nc1ccccc1CO | - | - | - | - | 42 | -
O=[N+]([O-])c1ccc(Cc2nnc(-c3ccc(F)cc3)o2)cc1 | ? | - | - | ? | . | -
CN1CCCN(C(=O)CNC(=O)c2ccccc2F)CC1 | - | - | - | - | - | -
C[C@H]1CN([C@@H](C)CO)C(=O)CCCn2nncc2CO[C@@H]1CN(C)C(=O)CCCN(C)C | . | . | . | . | - | .
O=C(CCN1CCCCC1)N[C@@H]1C=C[C@H](CC(=O)N2CCC(Cc3ccccc3)CC2)O[C@H]1CO | . | . | . | . | - | .
CCCc1ccc(OCc2ccc(C(=O)N3CCN(c4ccccn4)CC3)o2)c(OC)c1 | . | - | - | - | 45 | -
BrC(=C\c1ccccc1)/C=N/Nc1nc2ccccc2[nH]1 | 33 | - | - | - | . | -
Nc1nc2ccc(OC(F)(F)F)cc2s1 | - | - | - | - | 43.0 | -
CCOc1ccc(/C=N/n2cc(-c3ccccc3)[nH]c2=S)cc1 | - | - | - | - | 45 | -
COc1ccc(N2CCN(C(=O)c3ccc4[nH]c(C)c(C)c4c3)CC2)cc1 | - | - | - | - | - | -
Nc1ccccc1SC1CC(=O)N(c2ccc3c(c2)OCCO3)C1=O (stereo not given) | 35 | - | - | . | . | -
O=C(C[C@H]1CC[C@H]2[C@@H](COC[C@@H](O)CN2Cc2nccs2)O1)NCc1ccc(Cl)cc1 | . | . | . | . | - | .
CC(C)NC(=O)Nc1ccc2c(c1)CC(=O)N([C@H](C)CO)C[C@H](C)[C@@H](CN(C)C(=O)Nc1ccc3c(c1)OCO3)O2 | . | . | . | . | - | .
Clc1ccc(-n2nnc(-c3cccnc3Cl)n2)cc1Cl | - | - | - | 95 | 55 | -
Cc1ccc(-c2cc(NC(=O)c3ccccc3)on2)cc1 | 34.3 | - | - | - | 59.6 | -
O=C(N/N=C/c1cc([N+](=O)[O-])ccc1N1CCCCCC1)c1ccccn1 | - | - | . | - | . | -
CC(=O)Nc1ccccc1C(=O)C(=O)Nc1cccc(C(=O)NC2CC2)c1 | . | - | - | - | 48 | -
SMILES | Wnt act | N-glyco inh | Vif imaging | MITF TRPM1 HTS | esBAF inh | PvdQ acylase
CCCN(CCC)c1ccc(CC(=O)NC(C)Cc2ccccc2)cc1 (stereo not given) | - | - | - | - | . | -
CCOc1ccc(NC(=O)CN(C)C(=O)c2cc(S(=O)(=O)N3CCCCC3)ccc2Cl)cc1OCC | - | - | 92.3 | - | - | -
Cc1cc(C(=O)COC(=O)c2ccc(NC(=O)CC#N)cc2)c(C)n1C1CC1 | - | - | - | - | 68 | -
COc1ccc(CNC(=O)COC(=O)c2c(NC(C)=O)sc(C)c2C)cc1OC | 46.0 | - | - | . | - | .
Cc1ccccc1-c1noc(-c2cccs2)n1 | - | - | . | . | 54 | -
CC(C)(C)OC(=O)N1CCC(c2c(C(=O)NCC3CCN(C4CCCC4)C3)cnn2-c2ccc(F)cc2)CC1 (stereo not given) | - | - | 60 | - | - | -
COc1cc2c(cc1OC)C(C)N(C(=O)CCNC(=O)c1ccccc1)CC2 (stereo not given) | - | - | - | - | - | -
CC#CCOCC1CNC(=O)O1 (stereo not given) | 429.0 | - | - | . | - | .
CNC(=O)c1ccc2snnc2c1 | - | - | - | . | - | -
COc1ccc2oc3ccccc3c(=O)c2c1 | 33 | - | - | - | 48 | -
COc1ccc2nc(C)cc(N/N=C/c3ccccc3)c2c1 | . | - | - | - | - | -
O=C(N/N=C/c1ccc(O)cc1O)C(=O)N/N=C/c1ccc(O)cc1O | - | - | 62 | . | - | -
CCCc1ccc2oc(C(=O)N3CCC(COC)C3)c(C)c2c1 (stereo not given) | - | - | - | 103 | 54 | -
C[C@@H]1CN([C@H](C)CO)S(=O)(=O)c2ccc(-c3ccc(C#N)cc3)cc2O[C@H]1CN(C)C | . | . | . | . | - | .
O=C(NC1CC1)c1ccc(-c2cnc3cccnn23)cc1 | 34.6 | - | - | . | - | .
O=c1c2ccccc2ncn1-c1cccc(Cl)c1 | . | - | - | - | - | -
O=C(CSc1cn(Cc2ccccc2)c2ccccc12)N1CCOCC1 | - | - | . | - | 79 | -
CCOC(=O)c1oc2c(c1C)/C(=N/O)CCC2 | 57 | - | - | - | - | -
CN(Cc1ccccc1F)Cc1cc(=O)oc2cc(O)c(Cl)cc12 | - | - | - | - | - | -
O=C(C[C@H]1C=C[C@H](NC(=O)Nc2cc(F)ccc2F)[C@@H](CO)O1)NCc1ccc2c(c1)OCO2 | . | . | . | . | - | .
O=C(Cc1ccccc1)NC(=S)Nc1ccc2oc(-c3ccccc3F)nc2c1 | . | - | - | 125 | - | -
COc1ccc(CN2C(=O)CS/C2=N/N=C/c2ccccc2)cc1 | - | - | - | . | . | .
C[C@H]1CN([C@@H](C)CO)C(=O)c2cc(NC(=O)Nc3ccccc3)ccc2O[C@H]1CN(C)C(=O)Nc1ccc(C(F)(F)F)cc1 | . | . | . | . | - | .
O=C(Nc1ccc(N2CCCCC2)cc1)c1ccccc1 | . | - | . | - | - | -
CCCNC(=O)N1C[C@H](C)[C@H](OC)CN(C)C(=O)c2ccc(NC(=O)CCC)cc2OC[C@@H]1C | . | . | . | . | - | .
SMILES | Wnt act | N-glyco inh | Vif imaging | MITF TRPM1 HTS | esBAF inh | PvdQ acylase
Cc1ccc(S(=O)(=O)N[C@@H]2C=C[C@H](CC(=O)NCc3ccc(Cl)c(Cl)c3)O[C@H]2CO)cc1 | . | . | . | . | - | .
O=C(CSc1ccccc1)Nc1ccc(-c2nc3ccccc3[nH]2)cc1 | - | - | - | - | . | -
Cc1cc(N2CCCC2)ccc1/C=C1/C(=O)N(C)C(=S)N1C | - | - | - | - | - | -
Cc1cc2sc(NC(=O)c3ccco3)nc2cc1Cl | 30.4 | - | - | . | - | -
Cc1ccc(C(=O)O/N=C(\N)Cc2cccs2)c(Cl)c1 | . | - | . | 117 | . | -
CNC(=O)C[C@H]1CC[C@H]2[C@@H](COc3ccc(NC(=O)Nc4cccc(C)c4)cc3C(=O)N2C)O1 | . | . | . | . | - | .
CCOC(=O)CNC(=O)c1ccc(Cl)s1 | - | - | - | - | - | -
